# PubChem BioAssay
# Key:
# [1] = target: PEG-3 (UniProt Q6IN02); assay: inhibition of PEG-3 promoter-driven reporter – cell-based, HeLa, luciferase, CREF/GAPDH counter-screen panel, dose response (AID 624167); details: CREF/GAPDH counter-screens; HeLa PEG-Prom luciferase reporter, overnight, run 1, dose range 1, at 100 µM (top of the series) unless noted
# [2] = target: PEG-3 (UniProt Q6IN02); assay: as above; details: CREF/GAPDH counter-screens; HeLa PEG-Prom luciferase reporter, overnight, run 2, dose range 1, at 100 µM (top of the series) unless noted
# [3] = system: Rat fibroblasts (CREF); assay: as above; details: CREF/GAPDH counter-screens; run 1, dose range 1, at 100 µM (top of the series)
# [4] = system: Rat fibroblasts (CREF); assay: as above; details: CREF/GAPDH counter-screens; run 2, dose range 1, at 100 µM (top of the series)
# [5] = target: Tumor necrosis factor receptor superfamily member 10B (Homo sapiens) (UniProt O14763); assay: viability loss of caspase-8 NB7 cells with TRAIL – with/without TRAIL, luminescence panel, confirmation (AID 651596); details: NB7 neuroblastoma + caspase-8, TRAIL sensitization, NB7 Caspase-8, with TRAIL, mean of runs, at 10 µM, stronger effect = higher value
# Chain of Tumor necrosis factor receptor superfamily member 10B (Homo sapiens) (O14763 whole entry, looked up): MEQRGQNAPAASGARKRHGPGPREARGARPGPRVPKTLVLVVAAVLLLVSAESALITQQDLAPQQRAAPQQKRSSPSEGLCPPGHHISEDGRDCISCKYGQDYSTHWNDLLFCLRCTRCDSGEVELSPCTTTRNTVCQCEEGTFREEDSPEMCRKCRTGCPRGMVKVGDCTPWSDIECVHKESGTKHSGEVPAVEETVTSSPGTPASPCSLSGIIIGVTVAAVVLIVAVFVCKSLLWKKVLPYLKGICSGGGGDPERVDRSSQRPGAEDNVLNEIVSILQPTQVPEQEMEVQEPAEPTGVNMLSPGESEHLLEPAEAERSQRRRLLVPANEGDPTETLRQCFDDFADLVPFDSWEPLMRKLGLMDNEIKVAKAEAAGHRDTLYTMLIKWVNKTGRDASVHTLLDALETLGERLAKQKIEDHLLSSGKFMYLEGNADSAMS
# [6] = as above; details: NB7 neuroblastoma + caspase-8, without TRAIL, NB7 Caspase-8, without TRAIL, mean of runs, at 10 µM
# [7] = NFkB reporter suppression in cystic fibrosis bronchial cells – cell-based, uHTS hits, panel, cytotoxicity readout, dose response (AID 624344); details: CF bronchial epithelial cells, PAF-induced NFkB reporter inhibition, with PAF, run 1; at 79 µM (top of the series) unless noted
# [8] = as above; details: CF bronchial epithelial cells, PAF-induced NFkB reporter inhibition, with PAF, run 2; at 79 µM (top of the series) unless noted
# Chain of PEG-3 (Q6IN02 whole entry, looked up): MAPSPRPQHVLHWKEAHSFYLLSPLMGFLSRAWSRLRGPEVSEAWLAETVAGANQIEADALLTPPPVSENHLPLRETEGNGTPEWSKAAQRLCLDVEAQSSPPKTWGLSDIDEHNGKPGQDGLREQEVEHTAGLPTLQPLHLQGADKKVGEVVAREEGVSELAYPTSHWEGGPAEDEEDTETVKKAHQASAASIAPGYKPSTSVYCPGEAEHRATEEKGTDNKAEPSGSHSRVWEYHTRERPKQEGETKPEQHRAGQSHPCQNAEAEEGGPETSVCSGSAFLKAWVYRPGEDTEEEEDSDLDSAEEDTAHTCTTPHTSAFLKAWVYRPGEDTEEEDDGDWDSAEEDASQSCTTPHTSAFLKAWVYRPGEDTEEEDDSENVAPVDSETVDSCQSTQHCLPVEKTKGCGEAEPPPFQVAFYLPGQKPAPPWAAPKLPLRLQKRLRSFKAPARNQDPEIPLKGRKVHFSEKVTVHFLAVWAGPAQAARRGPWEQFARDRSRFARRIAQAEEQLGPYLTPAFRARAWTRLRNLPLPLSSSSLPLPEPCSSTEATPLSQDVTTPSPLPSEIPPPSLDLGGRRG
SMILES,inhibition [1] [%],inhibition [2] [%],inhibition [3] [%],inhibition [4] [%],activity [5] [%],activity [6] [%],inhibition [7] [%],inhibition [8] [%]
COCCn1c(C)cc(C(=O)COC(=O)c2cccc(O)c2)c1C,89.5,91.3,98.3,97.1,86.2,87.7,,
COc1cc(CNCCCN2CCOCC2)cc(Br)c1OCc1ccc(Cl)cc1,99.2,101,100,99.1,,,,
Cc1cccc(OCC(=O)NCC(=O)N/N=C/c2cc(Br)cc(Br)c2O)c1,75,86.2,65.6,74.7,,,,
O=[N+]([O-])c1nn(-c2ccc3c(c2)OCCO3)n(O)c1=Nc1ccc(Cl)cc1,48.4,73.7,13.6,8.03,,,,
C/C(=N\NC(=O)c1cc(C2CC2)nc2ccccc12)c1ccc(O)cc1O,59.9,61.4,31.4,65.1,,,,
N=c1n(CCN2CCCCC2)c2ccccc2n1CC(O)c1ccc(Cl)c(Cl)c1 (stereo not given),99.3,98.6,100,99.7,,,,
CC(=O)Nc1ccc(NC(=O)c2nc(S(=O)(=O)Cc3cccc(C)c3)ncc2Cl)cc1,102,97.4,100,100,56.4,99.4,76.1,85.4
Fc1ccc(-c2nnc(NC3=NCCCCC3)o2)cc1,94.9,97.3,95.2,94,76,77.7,,
CN1C/C(=C/c2ccccc2[N+](=O)[O-])C(=O)/C(=C\c2ccccc2[N+](=O)[O-])C1,101,102,71.1,95.6,,,,
CCCCCN1C=CC(=C2C(=O)c3ccccc3C2=O)C=C1,102,99.1,98.2,98.3,,,,
CCCCCCCNC(=O)C1(CC2CC(c3cccc(Br)c3)=NO2)CCNCC1 (stereo not given),99.6,101,99.7,99.2,60.5,98.4,,
CN1CCN(c2ccc(-c3ccc4ccccc4n3)cc2)CC1,99.5,101,98.1,98.6,88.5,84.3,,
COc1cccc(NC(=O)c2nc(S(C)(=O)=O)ncc2Cl)c1,99.3,101,99.4,99.1,13.1,19.6,,
O=C(Nc1ccccn1)c1cc2ccccc2o1,82.3,96.6,99.4,98.8,90.3,89.6,,
COc1ccc(/C=N/Nc2nncc3ccccc23)cc1,92.6,95.4,97.8,98.9,97.3,97,,
CCc1ccc(C(=O)Nc2nc3ccccc3[nH]2)cc1,95.9,97.2,98.4,98.5,98.2,98.5,,

SMILES,inhibition [1] [%],inhibition [2] [%],inhibition [3] [%],inhibition [4] [%],activity [5] [%],activity [6] [%],inhibition [7] [%],inhibition [8] [%]
CC(C)(C)C(=O)Nc1ccc(NC(=O)c2ccco2)nc1,102,101,100,100,98.7,98.5,,
Cc1csc(NC(=O)c2cn3ccccc3n2)n1,99,99.7,99.8,99.8,89.6,89.8,,
O=C(CCl)Nc1ccccc1Sc1ccc(Cl)cc1,102,98.7,99.4,100,99.2,99.5,,
CC(=O)c1cccc(-c2ccnc3c2CC(C(=O)Nc2cccc(NS(C)(=O)=O)c2)O3)c1 (stereo not given),58,65,30,47.2,74.9,73.6,,
Cc1csc(NC(=O)c2ccc(N3CCCC3=O)cc2)n1,88.6,78.1,88.8,90.4,77.3,73.5,,
C=C1CC(COc2ccc3c(C)c(Cl)c(=O)oc3c2)(c2ccccc2)OC1=O (stereo not given),99.6,101,98.2,98,97.8,99,,
C(=NN1CCCCCC1)c1ccc2ccccc2n1,102,101,101,100,95.4,94.3,,
OCC1OC(n2ccc3c(NO)ncnc32)C(O)C1O (stereo not given),99.4,101,95.4,94.6,98.8,99.1,,
Cc1cccc(/C=N/Nc2ccc3ccccc3n2)c1,101,101,94.2,96.2,82.4,78.5,,
O=C(N/N=C/c1cccs1)c1n[nH]c2c1CCCC2,99.5,94.8,96.4,96.8,81,84.2,,
CC1CCN(c2ccc(-c3cccc(NC(=O)C(F)(F)F)c3)nn2)CC1,93.8,94.5,99.2,99.5,97.5,97.7,,
COCCn1c(C)cc(C(=O)CSc2nnc(C)s2)c1C,96.1,94.9,90.8,90.7,53.5,49,,
Cc1ccccc1-c1nc(-c2ccccn2)no1,96.7,92,99.5,99.3,88.8,86.8,,
CCOc1ccc(-c2ccc(SC)nn2)cc1,95,92.5,97.5,98.9,95.2,95.1,,
CCOc1ccc(NC(=O)c2ccccn2)cc1,88.8,91.5,97.1,95.5,92.4,89.9,,
COc1cc(SC)ccc1C(=O)Nc1nc2ccccc2[nH]1,99.2,101,96.9,97.9,99,99,,
